The source made the active and inactive calls. A call without a number means that no potency is given here. Calls follow the shape of the full dose curve.
These compounds were tested against Muscarinic acetylcholine receptor M1 (Homo sapiens) (UniProt P11229) (assay: Cholinergic receptor muscarinic 1 (CHRM1) small molecule agonists, cell-based qHTS assay (AID 1963589; also: nearly all actives have a fitted effect of over 35% in size)). Conditions: CHRM1-CHO cells, agonist mode, calcium flux fluorescence; series mostly up to 76.8 µM.
Muscarinic acetylcholine receptor M1 (Homo sapiens), sequence (P11229 whole entry, looked up): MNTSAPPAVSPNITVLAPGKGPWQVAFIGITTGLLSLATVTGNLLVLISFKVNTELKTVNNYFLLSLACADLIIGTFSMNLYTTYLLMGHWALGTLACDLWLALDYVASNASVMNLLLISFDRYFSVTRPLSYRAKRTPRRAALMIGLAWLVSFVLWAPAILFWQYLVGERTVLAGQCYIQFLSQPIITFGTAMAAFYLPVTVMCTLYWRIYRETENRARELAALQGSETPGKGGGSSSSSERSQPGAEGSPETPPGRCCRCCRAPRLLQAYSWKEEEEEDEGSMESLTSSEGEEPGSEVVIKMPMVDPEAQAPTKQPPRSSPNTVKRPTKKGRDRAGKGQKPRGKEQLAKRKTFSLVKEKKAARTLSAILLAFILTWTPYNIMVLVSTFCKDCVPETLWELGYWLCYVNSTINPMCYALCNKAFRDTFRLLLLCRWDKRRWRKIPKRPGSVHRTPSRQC
In short: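 Agonist-mode qHTS in CHO cells stably carrying human muscarinic M1. Intracellular calcium is tracked by fluorescence every second after compound transfer; each compound runs at 15 concentrations in three independent runs.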

With `CC(C)[N+](C)(CCC(C(N)=O)(c1ccccc1)c1ccccc1)C(C)C` as the compound, how does the Potency read?
The Potency was “inactive”.

With `O=C(Cl)CCl` as the compound, how does the Potency read?
Its Potency is “inactive”.

With `COC(=O)c1ccccc1N` as the compound, how does the Potency read?
The Potency was “inactive”.

For `CN(C)NC(=O)CCC(=O)O`, which Potency is on record?
Its Potency is “inactive”.

Which Potency does the source give for `CN(C)C(=O)C(c1ccccc1)c1ccccc1` here?
Its Potency is “inactive”.

How did the Potency turn out when `ClCc1ccccn1` was run?
The Potency was “inactive”.

How did the Potency turn out when `CCCOC(=O)c1ccccc1C(=O)OCCC` was run?
Its Potency is “inactive”.

For `Cc1ccc(N)c(N)c1`, which Potency is on record?
The Potency was “inactive”.

`N#CC1(N=NC2(C#N)CCCCC2)CCCCC1` was tested. Which Potency did it give?
Its Potency is “inactive”.

With `C=C(C)C(=O)OCC(CC)CCCC` (stereo not drawn) as the compound, how does the Potency read?
Its Potency is “inactive”.

Which Potency does the source give for `O=C(CCN1CC1)OCC(CO)(COC(=O)CCN1CC1)COC(=O)CCN1CC1` here?
Its Potency is “inactive”.

How did the Potency turn out when `CCCCOC(=O)c1ccccc1C(=O)OCCCC` was run?
The Potency was “inactive”.

With `CC(O)CN(CC(C)O)CC(C)O` (stereo not drawn) as the compound, how does the Potency read?
The Potency was “inactive”.

`CN(N=O)C(N)=O` was tested. Which Potency did it give?
The Potency was “inactive”.

For `CCOC(=O)c1cncn1C(C)c1ccccc1` (stereo not drawn), which Potency is on record?
The Potency was “inactive”.

`CCN(CC)c1ccccc1` was tested. Which Potency did it give?
Its Potency is “inactive”.

Which Potency does the source give for `CCOc1nc(F)cc2nc(S(=O)(=O)Nc3c(Cl)cccc3Cl)nn12` here?
The Potency was “inactive”.

Which Potency does the source give for `O=[N+]([O-])c1ccccc1O` here?
Its Potency is “inactive”.

How did the Potency turn out when `Nc1ccc(N=Nc2ccc(-c3ccc(N=Nc4c(S(=O)(=O)O)cc5cc(S(=O)(=O)O)c(N=Nc6ccccc6)c(O)c5c4N)cc3)cc2)c(N)c1` was run?
Its Potency is “inactive”.

How did the Potency turn out when `c1ccc(P(c2ccccc2)c2ccccc2)cc1` was run?
Its Potency is “inactive”.

For `CCCCCBr`, which Potency is on record?
The Potency was “inactive”.

`c1ccc2c(c1)sc1ccccc12` was tested. Which Potency did it give?
Its Potency is “inactive”.

How did the Potency turn out when `COc1ccc2c3c1O[C@H]1[C@H](O)CC[C@H]4[C@@H](C2)N(C)CC[C@@]341` was run?
Its Potency is “inactive”.

Which Potency does the source give for `CN(C)CCc1c[nH]c2cccc(OP(=O)(O)O)c12` here?
Its Potency is “inactive”.

With `CC(Cl)C(=O)O` (stereo not drawn) as the compound, how does the Potency read?
Its Potency is “inactive”.

Which Potency does the source give for `Clc1ccc(Cl)cc1` here?
Its Potency is “inactive”.

Which Potency does the source give for `FC(F)(F)c1ccc(Cl)cc1` here?
The Potency was “inactive”.

How did the Potency turn out when `CCCCCCCCCBr` was run?
The Potency was “inactive”.

How did the Potency turn out when `COC(=O)NS(=O)(=O)c1ccc(N)cc1` was run?
The Potency was “inactive”.

With `CC(O)CN1CCN(CC(=O)[O-])CCN(CC(=O)[O-])CCN(CC(=O)[O-])CC1.[Gd+3]` (stereo not drawn) as the compound, how does the Potency read?
The Potency was “inactive”.

Which Potency does the source give for `Nc1cnn(-c2ccccc2)c(=O)c1Cl` here?
The Potency was “inactive”.

For `Cl[C@H]1OCCO[C@@H]1Cl`, which Potency is on record?
The Potency was “inactive”.

`O=[N+]([O-])c1cc(Cl)ccc1Cl` was tested. Which Potency did it give?
Its Potency is “inactive”.

Which Potency does the source give for `c1nc[nH]n1` here?
Its Potency is “inactive”.

With `COC[C@H](C)N(C(=O)CCl)c1c(C)csc1C` as the compound, how does the Potency read?
Its Potency is “inactive”.

For `CCC(=O)Nc1ccc(Cl)c(Cl)c1`, which Potency is on record?
The Potency was “inactive”.

How did the Potency turn out when `C=C(C)C(=O)OCC1CO1` (stereo not drawn) was run?
The Potency was “inactive”.

With `O=C(NC(=O)c1c(F)cccc1F)Nc1cc(Cl)c(OC(F)(F)C(F)C(F)(F)F)cc1Cl` (stereo not drawn) as the compound, how does the Potency read?
The Potency was “inactive”.

Reference: PubChem BioAssay (Tox21)
